This is a sample that favours compounds with a hit; in the whole collection about 4.7% have one here.
sdo1 growth: growth rescue of sdo1-depleted yeast, primary screen, S. cerevisiae, bone marrow failure model; AID 817, 2007; z-score at 10 µM; hit rate 0.21% among 140,000; S. cerevisiae sdo1-depleted JHY4D growth rescue, OD600 30 h; hits give high values; pdr5 snq2 efflux-pump mutant strain;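 active = z-score above 3 at both the 24 hr and the 30 hr optical density reads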
PLK1 inh: human PLK1 kinase inhibitors, primary screen, biochemical, TR-FRET; Serine/threonine-protein kinase PLK1 (Homo sapiens), P53350; recombinant PLK1 kinase, TR-FRET peptide phosphorylation; inhibition, % at 10 µM; hit rate 0.53% among 97,000; AID 619, 2007;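 active = inhibition of 50% or more in the single-concentration screen; inactive = inhibition below 50%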
Cav3 T inh: Cav3.2 calcium influx blockers – cell-based, Fluo-4 calcium fluorescence, FDSS, MLSMR library, primary screen; Voltage-dependent T-type calcium channel subunit alpha-1H (Homo sapiens), O95180; Cav3.2-expressing cells; hits give low values; B-score at 10 µM; hit rate 4% among 100,000; AID 449739, 2010;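 active = single-dose well whose peak fluorescence ratio is a statistical outlier from its plate by either plate-standardised score or position-corrected B-score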
hDAT+cocaine: changed hDAT dopamine uptake under cocaine IC80, either direction, primary screen, cocaine antagonist project, cell-based, LLC-PK1 hDAT, [14C]-dopamine uptake, MLSMR; hit rate 1.3% among 110,000; Sodium-dependent dopamine transporter (Homo sapiens), Q01959; LLC-PK1 hDAT cells, [14C]-dopamine uptake with cocaine IC80; actives deviate in either direction; B-score at 10 µM;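 active = Z score or B-score, a plate-position-corrected score, falls beyond the plate's 99.7% confidence bounds, in either direction; inactive = both scores lie inside the 99.7% bounds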
Plk1 PBD FP: Plk1 polo box domain binding inhibitors, primary screen, biochemical, fluorescence polarization; Serine/threonine-protein kinase PLK1 (Homo sapiens), P53350; Plk1 PBD phosphopeptide binding; inhibition, %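 (tested at about 20 µM)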; hit rate 0.13% among 97,000; AID 693, 2007; in the data active = inhibition above about 34%, passing the limit was not always enough
Pyk2 oligo antag: antagonists of Pyk2 self-association, primary screen, Q293 cells, FERM NanoBiT luminescence, HTS; Protein-tyrosine kinase 2-beta (Homo sapiens), Q14289; hits give low values; z-score (the deposit names both 25 µM and 10 µM); hit rate 0.83% among 99,000; AID 1347419, 2020;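 active = Z-score of -3 or lower, scaled per plate to the spread of control and sample wells; inactive = z-score above -3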;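 also: negative z-score means lost luminescence so less FERM oligomerization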
Hits are given with their value; – = inactive; · = no result shown.

SMILES	sdo1 growth	PLK1 inh	Cav3 T inh	hDAT+cocaine	Plk1 PBD FP	Pyk2 oligo antag
Cc1ccc(C(=O)N(Cc2ccccc2)C(C)(C)C)cc1C	–	·	·	·	·	·
COc1ccc(C2c3c(-c4ccccc4O)n[nH]c3C(=O)N2CCc2ccc(OC)c(OC)c2)cc1 (stereo not given)	–	–	–	–	–	-3.5
O=C(Nc1c2c(nn1-c1ccc(F)cc1)CSC2)c1ccc(S(=O)(=O)N2CCOCC2)cc1	–	–	-5.58	–	–	–
COCCn1c(SCC(=O)N2CC(=O)Nc3ccccc32)nc2ccccc21	–	·	·	·	·	·
O=C(CNC(=S)N(Cc1ccccc1)Cc1cccnc1)NC1CCCC1	–	·	·	·	·	·
CN(C)Cc1ccccc1COc1ccccc1	–	·	·	·	·	·
CC(=O)c1ccc(OCCCC(=O)NC2CCCc3ccccc32)cc1 (stereo not given)	–	·	·	·	·	·
Cn1cccc1Cc1nnc(SCC(=O)NCc2ccccc2)n1-c1ccc(F)cc1	–	–	–	–	–	·
CCOC(=O)C(=CNc1cccc(C)c1C)C(=O)OCC	–	–	–	6.1	–	–
Cc1cc(C)c(S(C)(=O)=O)c(Oc2cccc(Cl)c2)n1	–	–	·	–	–	–
Cc1cccc(-n2c(O)c(C=Nc3ccc(O)cc3)c3ccccc3c2=O)n1	–	·	·	·	·	·
O=C(Nc1ccc2c(c1)OCCO2)C1CC1c1ccccc1 (stereo not given)	–	·	·	·	·	·
O=C(Cc1ccc(S(=O)(=O)N2CCCC2)s1)Nc1nc2c(s1)CCCC2	–	–	-3.77	–	–	–
COc1cccc(C=Nc2ccccc2C(=O)Nc2ccccc2)c1O	–	·	·	·	·	·
Cc1ccc(Cn2ncc3c(N4CCN(c5ccccc5C)CC4)ncnc32)cc1	–	–	-5.6	–	–	–
COc1ccc(C(=O)c2ccc(Cl)cc2)cc1	–	–	–	–	–	–
O=C(Cc1ccc(S(=O)(=O)N2CCCCC2)s1)Nc1ccc(F)c(F)c1	–	·	·	·	·	·
CCNC(=S)NNC(=O)c1cccnc1	–	–	–	–	–	–
COc1ccc(CC2NCCC3=CC(=O)CCC32)cc1O (stereo not given)	·	·	–	–	·	·
Cc1csc(NC(=O)Cc2c[nH]c3ccccc23)n1	–	–	-4.12	–	–	–
CSc1nc(C)cc(OCC(=O)N/N=C/c2ccccc2O)n1	–	·	·	·	·	·
Cc1cc(C(C)(C)C)oc1C(=O)N(CC(=O)NC1CCCC1)Cc1ccc(F)cc1	–	–	–	–	–	–
CC(Sc1nnnn1-c1ccccc1)C(=O)Nc1ccc(Cl)cn1 (stereo not given)	–	–	-5.14	–	–	–
CCOC(=O)C1=C(C)NC2=C(C(=O)CC(c3cccs3)C2)C1c1cccs1 (stereo not given)	–	–	–	–	–	-3.33
COc1nnc(-c2ccc(N3CCCCC3)c(N)c2)c2ccccc12	·	–	-6.9	–	–	–
SMILES	sdo1 growth	PLK1 inh	Cav3 T inh	hDAT+cocaine	Plk1 PBD FP	Pyk2 oligo antag
CN(C)S(=O)(=O)c1cccc(C(=O)NCc2ccco2)c1	–	–	–	–	–	–
CC(C)C(c1nnnn1C1CCCC1)N1CCCc2ccccc21 (stereo not given)	–	–	-3.93	–	–	–
CC1CCN(S(=O)(=O)c2ccc(NC(=O)CN3CCN(c4ccccc4)CC3)cc2)CC1	–	–	–	–	–	–
CC(NC(=O)Nc1nnc(C(F)(F)F)s1)(C(F)(F)F)C(F)(F)F	–	–	-7.7	–	–	–
COc1ccc(S(=O)(=O)N2CCOC2CNC(=O)C(=O)NCCc2c[nH]c3ccccc23)cc1 (stereo not given)	–	·	·	·	·	·
CCCOc1ccc2ccccc2c1/C=N/n1c(C)nnc1-n1nc(C)cc1C	–	–	-3.3	–	–	–
COCCN1C(=O)c2ccccc2C(C(=O)Nc2ccc3c(c2)OCCO3)C1c1ccc(F)cc1 (stereo not given)	–	–	–	–	–	-3.36
CCNS(=O)(=O)c1ccc2c(c1)NCC2	–	·	·	·	·	·
CCn1c(SCC(=O)N2CCCc3ccccc32)nc2ccccc2c1=O	–	–	-6.9	3.1	–	–
Cc1cc(NCCCn2ccnc2)n2ncc(-c3ccc(Cl)cc3)c2n1	–	–	–	4.08	–	–
CCOC(=O)N1CCN(C(=O)C(=O)NNC(=O)COc2ccc(Cl)cc2)CC1	–	·	·	·	·	·
O=C(C1=C[C@H](C2CCCCC2)C[C@H](OCCCCO)O1)N1CCN(Cc2ccc3c(c2)OCO3)CC1	·	·	–	2.23	·	·
O=C(COc1ccc(S(=O)(=O)N2CCOCC2)cc1)Nc1ccc(Cl)c(C(F)(F)F)c1	–	–	-5.46	–	–	–
COc1ccc(OC)c(NC(=O)CSc2nnc(C3CCCCC3)n2-c2ccccc2)c1	–	–	-7.35	–	–	–
Nc1c(C(=O)Nc2ccccc2F)sc2nc(Cc3ccccc3)cc(C(F)(F)F)c12	–	–	-3.4	–	–	–
Cc1nc(C(=O)N(C)C)nn1-c1ccc(Cl)cc1Cl	–	–	–	–	–	–
c1ccc(-c2nc3ccccn3c2NCc2ccc3c(c2)OCO3)cc1	–	–	-4.2	·	–	–
CCN(CC)S(=O)(=O)c1ccc(NS(=O)(=O)c2cccc(C)c2)cc1	–	–	-4.6	–	–	–
COc1cc(-c2c(C#N)c(=O)[nH]c3c2c(C)nn3-c2ccccc2)ccc1O	–	–	–	–	–	-3.28
Cn1cccc1Cc1nnc(SCC(=O)Nc2ccc3c(c2)OCCO3)n1CCc1ccccc1	–	–	-10.7	2.54	–	·
O=C(NCCSc1c[nH]c2ccccc12)c1ccc(Br)o1	–	–	-5.03	–	–	·
CC1(C)COC(c2ccc(F)c([N+](=O)[O-])c2)=N1	–	·	·	·	·	–
Cc1occc1C(=O)NN1C(=O)C2C3CCC(O3)C2C1=O (stereo not given)	–	·	·	·	·	·
COc1cccc(Cn2cnc3c(NS(=O)(=O)c4cc(Cl)ccc4Cl)c(C)c(C)cc32)c1	–	–	-5.44	–	–	–
COC(=O)C(N)CCCCN (stereo not given)	·	·	–	–	·	·
O=C(CSc1nnc(-c2ccc(O)cc2)n1Cc1ccccc1)NNC(=O)c1ccc(Br)cc1	–	·	·	·	·	·
Cc1ccc(-c2nc3ccccc3c(=O)n2NC(=S)N(C)C)cc1	–	·	·	·	·	·
